Laboratory results as given in PubChem BioAssay AID1745848 (National Center for Advancing Translational Sciences (NCATS), 2022).
Out of some 2,100 compounds screened, about 940 (45%) were called active. Roughly 48% stayed inconclusive and do not appear here. So high a share suggests a set chosen from earlier hits. This is one part of the list. Unmarked numbers belong to inactive results. Calls follow the shape of the dose curve; as a rule, active = well fitted inhibition curve with a large enough effect; inconclusive = small, poorly fitted or top-dose-only effect; inactive = no such curve, though single readings can be large or run the other way.

Experiment: Confirmatory qHTS for Inhibitors of ATXN expression; also: nearly all actives have a fitted effect of over 65% in size;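 as to activity change, negative = inhibition: 0% = DMSO vehicle wells and -100% = medium-only wells without cells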
Conditions: ATXN2-luciferase reporter cells, luminescence, 24 h; series mostly up to 11.5 µM; activity change, negative = inhibition: at the top concentration
Outline: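 A titration, incubated 24 h with reporter cells expressing ATXN2-luciferase. Luminescence (SteadyGlo) gives ATXN2 expression, multiplexed GF-AFC fluorescence gives viability; normalised to DMSO and medium-only wells.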
Potency is read from the fitted curve at half-maximal effect.

Q: Which Potency does the source give for `CCc1nc2ccc(C(=O)NCCOc3ccc(OC)cc3)cn2c1N(CCC(C)C)CCN(C)C` here?
A: 3.98 µM (active)

Q: With `O=C(NNC(=O)c1cnccn1)c1ccc(Cl)c(Cl)c1` as the compound, how does the Potency read?
A: 15.8 µM (active)

Q: With `O=C(Nc1nccs1)c1cccc(N2C(=O)c3cccc4c([N+](=O)[O-])ccc(c34)C2=O)c1` as the compound, how does the Potency read?
A: 20 µM (active)

Q: With `O=C(N/N=C/c1ccccc1O)C1CC(=O)N(c2ccc(Cl)cc2)C1` (stereo not given) as the compound, how does the Potency read?
A: 1.41 µM (active)

Q: Which Potency does the source give for `O=C(CP(=O)(c1ccccc1)c1ccccc1)N/N=C/c1cc(Br)cc(Br)c1O` here?
A: 1.58 µM (active)

Q: For `Cn1cc(SCC(=O)Nc2nc3ccccc3s2)c2ccccc21`, which Potency is on record?
A: 3.16 µM (active)

Q: Which Potency does the source give for `O=C(C1CCCCC1)N1CCN(c2ccnc3cc(Cl)ccc23)CC1` here?
A: 3.98 µM (active)

Q: For `CCOC(=O)C(NS(=O)(=O)c1ccc(C)cc1)(C(F)(F)F)P(=O)(OCC(C)C)OCC(C)C` (stereo not given), which “activity change, negative = inhibition” value is on record?
A: -2.16%

Q: With `CC(C)CC(=O)NC(c1cccs1)c1ccc2cccnc2c1O` (stereo not given) as the compound, how does the Potency read?
A: 0.398 µM (active)

Q: For `CCSc1nc2ccccc2n1C(=O)/C=C\c1ccc(OC)c(OC)c1`, which Potency is on record?
A: 8.91 µM (active)

Q: With `CCOC(=O)c1c(NC(=O)CSc2nnnn2-c2ccccc2)sc2c1CC(C)(C)NC2(C)C` as the compound, how does the Potency read?
A: 3.55 µM (active)

Q: Which Potency does the source give for `Cn1c2c(c(=O)[nH]c1=O)C(c1cccc(O)c1)C1=C(N2)c2ccccc2C1=O` (stereo not given) here?
A: 3.98 µM (active)

Q: With `N#CCc1nc2ccccc2c(=O)[nH]1` as the compound, how does the “activity change, negative = inhibition” value read?
A: -1.9% [at 57.5 µM]

Q: For `Cc1c(Cl)cccc1NC(=O)N1CCCN(c2nc(-c3ccccc3)ns2)CC1`, which Potency is on record?
A: 10 µM (active)

Q: Which Potency does the source give for `Cc1ncc(CO)c(/C=N/Nc2ccc(C(F)(F)F)cn2)c1O` here?
A: 3.55 µM (active)

Q: Which Potency does the source give for `Cn1nnnc1Sc1ncnc2scc(-c3ccc[nH]3)c12` here?
A: 28.2 µM (active)

Q: Which “activity change, negative = inhibition” value does the source give for `COc1ccccc1N1C(=O)N(C(C)=O)C2C1Nc1ccccc1N2C` (stereo not given) here?
A: -19.6% [at 57.5 µM]

Q: Which Potency does the source give for `CC(C)CCn1c(N)c(S(=O)(=O)c2cccs2)c2nc3ccccc3nc21` here?
A: 3.16 µM (active)

Q: With `OC(c1ccccc1)(c1nc(/C=C/c2ccc(C(F)(F)F)cc2)cs1)C(F)(F)F` (stereo not given) as the compound, how does the Potency read?
A: 35.5 µM (active)

Q: For `O=C(Nc1ccc(Cl)cc1)Nc1ccc(N2CCCC2)c(S(=O)(=O)Nc2ccccc2Cl)c1`, which Potency is on record?
A: 3.55 µM (active)

Q: Which Potency does the source give for `CCCCC(=O)NC(c1ccco1)c1cc(Cl)c2cccnc2c1O` (stereo not given) here?
A: 3.55 µM (active)

Q: Which Potency does the source give for `COc1ccc(-c2csc(N(CCCN3CCOCC3)C(=O)c3ccco3)n2)cc1` here?
A: 3.16 µM (active)

Q: With `COc1ccccc1-c1ccc2c(c1)C(C)(Cc1cccc(F)c1)C(=O)N2` (stereo not given) as the compound, how does the Potency read?
A: 28.2 µM (active)

Q: For `Cc1c(N/N=C(\C#N)C(=O)c2ccccc2)c(=O)n(-c2ccccc2)n1C`, which Potency is on record?
A: 2.51 µM (active)

Q: With `CCN(CC)c1ccc(/C=N/NC(=O)CNC(=O)C2COc3ccccc3O2)c(O)c1` (stereo not given) as the compound, how does the Potency read?
A: 0.251 µM (active)

Q: With `Cc1ccccc1N=Nc1ccc(O)c2ncccc12` as the compound, how does the Potency read?
A: 1.41 µM (active)

Q: For `Cc1ccc(C(=O)N2CCN(c3ccc(NC(=S)NC(=O)c4cccs4)cc3)CC2)cc1`, which “activity change, negative = inhibition” value is on record?
A: -19.9%

Q: Which Potency does the source give for `CCc1ccc(NC(=O)COc2ccc(/C=C(/C#N)c3nc4ccccc4[nH]3)cc2OC)cc1` here?
A: 3.55 µM (active)

Q: Which “activity change, negative = inhibition” value does the source give for `O=c1c(Cc2ccccc2)c(O)nc2n1CCS2` here?
A: -7.22% [at 57.5 µM]

Q: For `NC(=O)c1cc([N+](=O)[O-])ccc1NCc1ccc(N)cc1`, which Potency is on record?
A: 4.47 µM (active)

Q: Which Potency does the source give for `CCN(CC)c1ccc(/C=C/c2cccc[n+]2C)c(OC)c1` here?
A: 2.51 µM (active)

Q: For `Brc1cnc2nc(SCc3nc4ccccc4[nH]3)[nH]c2c1`, which Potency is on record?
A: 2.82 µM (active)

Q: With `COc1ccc(C2CC(c3ccccc3Cl)=NN2c2ccc(S(N)(=O)=O)cc2)cc1` (stereo not given) as the compound, how does the “activity change, negative = inhibition” value read?
A: -25.8% [at 57.5 µM]

Q: With `CCN(c1ccccc1)S(=O)(=O)c1ccc(C(=O)N(CCCN(C)C)c2nc3c(C)cccc3s2)cc1` as the compound, how does the Potency read?
A: 25.1 µM (active)

Q: For `CCOc1ccc(S(=O)(=O)NCCC(=O)N2CC=C(c3ccccc3)CC2)cc1`, which Potency is on record?
A: 12.6 µM (active)

Q: With `CC1CC2(C)Oc3ccccc3CC2C(C)C1CNCCCN(C)C` (stereo not given) as the compound, how does the Potency read?
A: 14.1 µM (active)

Q: With `Cc1c(N=C2N=C(NC(=O)Nc3ccc(Cl)cc3)c3ccccc32)c(=O)n(-c2ccccc2)n1C` as the compound, how does the “activity change, negative = inhibition” value read?
A: -26.2% [at 57.5 µM]

Q: For `CC1Cc2cc(-c3csc(NC(=O)Cc4cccs4)n3)ccc2N1S(C)(=O)=O` (stereo not given), which Potency is on record?
A: 3.98 µM (active)

Q: With `CCOC(=O)c1c(NC(=O)/C=C/C(=O)O)sc(C)c1-c1ccc(Cl)cc1` as the compound, how does the Potency read?
A: 25.1 µM (active)

Q: Which Potency does the source give for `O=c1cc(-c2cccnc2)oc2c1ccc1ccccc12` here?
A: 3.55 µM (active)

Q: Which Potency does the source give for `Cc1nc(-c2ccc(F)cc2)c(CC(=O)N(C)CC(=O)Nc2ccc(Cl)c(C(F)(F)F)c2)s1` here?
A: 25.1 µM (active)

Q: For `COc1ccccc1C(=O)NNC1=C(C(=O)C(F)(F)F)CCC1`, which Potency is on record?
A: 1.58 µM (active)

Q: With `CCCC(=O)Nc1c(C(=O)OCC)[nH]c2ccccc12` as the compound, how does the “activity change, negative = inhibition” value read?
A: 17.3%

Q: For `O=C(Nc1ccc2c(c1)CCC2)C1CCN(c2c3c(nc4ncnn24)CCC3)CC1`, which Potency is on record?
A: 7.94 µM (active)

Q: Which Potency does the source give for `CCN(CC)S(=O)(=O)c1ccc(N/N=C/c2cc(OC)ccc2O)nc1` here?
A: 0.794 µM (active)

Q: Which Potency does the source give for `CC(Oc1ccc(F)cc1)C(=O)Nc1nc(-c2ccccn2)cs1` (stereo not given) here?
A: 2.24 µM (active)

Q: Which Potency does the source give for `Cc1ccc(Cl)cc1-c1ccc(C=Nc2ccc(N3CCOCC3)cc2)o1` here?
A: 12.6 µM (active)

Q: Which Potency does the source give for `CCCC(=O)NC(c1ccc(C(C)C)cc1)c1ccc2cccnc2c1O` (stereo not given) here?
A: 0.178 µM (active)

Q: With `Cc1ccc(OCC(O)Cn2c(=N)n(CCN3CCCCC3)c3ccccc32)cc1` (stereo not given) as the compound, how does the Potency read?
A: 14.1 µM (active)

Q: Which Potency does the source give for `Cc1[nH]n(-c2ccccc2)c(=O)c1/C=N/NC(=O)c1ccccc1F` here?
A: 4.47 µM (active)

Q: With `CCOc1ccccc1NC(=O)CCCc1nc2ccccc2c(=O)[nH]1` as the compound, how does the Potency read?
A: 2.51 µM (active)

Q: Which Potency does the source give for `O=C(N/N=C/c1cc(Br)ccc1O)c1ccncc1` here?
A: 0.794 µM (active)

Q: Which “activity change, negative = inhibition” value does the source give for `CC(=O)c1sc(NC(=O)c2cc(-c3ccccc3)nn2-c2ccccc2)nc1C` here?
A: 2.27%

Q: Which Potency does the source give for `C/C(=N\NC(=O)CCCNc1ccc(C)cc1)c1ccccn1` here?
A: 14.1 µM (active)

Q: For `CCOC(=O)C1CCN(c2ncnc3c2cnn3-c2ccc(Cl)cc2)CC1`, which Potency is on record?
A: 1.26 µM (active)

Q: Which Potency does the source give for `N#C/C(=C\c1cccc([N+](=O)[O-])c1)C(=O)NCc1ccc(Cl)cc1` here?
A: 3.16 µM (active)

Q: For `S=C(NC1CCCCC1)N1CCOCCOCCN(C(=S)NC2CCCCC2)CCOCCOCC1`, which Potency is on record?
A: 3.16 µM (active)

Q: With `Cc1cc(NC(=O)CSc2nccn2-c2cccc(C)c2C)no1` as the compound, how does the “activity change, negative = inhibition” value read?
A: -27%

Q: For `CCCCCn1c(CN2CCN(c3cccc(Cl)c3)CC2)nc2c1c(=O)[nH]c(=O)n2C`, which Potency is on record?
A: 25.1 µM (active)

Q: With `OC[C@@H]1[C@@H](c2ccc(F)cc2)C(c2ccccc2)=NN1c1ccccc1` as the compound, how does the “activity change, negative = inhibition” value read?
A: -20.2% [at 57.5 µM]
